Structures are written as SMILES. Out of some 410,000 compounds screened, about 18,000 (4.4%) were called active. Roughly 7% stayed inconclusive and do not appear here. The entries come from a sample that favours actives as a whole. Unmarked numbers belong to inactive results. Cut-off read from the data, not from the text of the source: active = activity change below about -60%; inconclusive = no clear call, values can overlap the other calls; inactive = above about -39%.
% is set by controls: 0 for no effect and ±100 for the full control effect.

The experiment is described as follows: qHTS Assay for inhibitors of the human cytomegalovirus (HCMV). Particulars: HFF cells, HCMV-luciferase reporter, 72 h; at 57.5 µM; active compounds read low. Summed up: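 Human foreskin fibroblasts infected with luciferase-reporter HCMV at MOI 1 PFU/cell, compounds at two doses. Luciferase measured 72 h post infection; normalized to buffer-only basal and Salinomycin (10uM) controls.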
(Quantitative high-throughput screening tests each substance at several concentrations.)
For `CCOc1cccc2sc(N3CCN(C(=O)C4CC4)CC3)nc12`, the activity change, negative = inhibition is -12.2%. Take `COCCNC(=S)N/N=C/c1c(C)[nH]c2ccccc12`: the activity change, negative = inhibition is -68.5% (active). In the case of `CCOc1ccc(CN2CCN(Cc3ccon3)CC2CCO)cc1` (stereo not drawn), the activity change, negative = inhibition was 3.47%. As for `C=CCSc1nc(N)cc(=O)[nH]1`, the activity change, negative = inhibition is -24.3%. Next, `CC(=O)OC[C@@H]1CN(Cc2ccccc2)C[C@H](n2cnc3c(NCc4ccco4)ncnc32)O1`: -0.673%.

In the case of `COc1ccc(NC(=O)Cn2c(=O)n(Cc3ccc(C(=O)NCc4ccccc4Cl)cc3)c(=O)c3ccccc32)cc1`, the activity change, negative = inhibition was -25.8%. Under `CCN1CCN(c2ncc3c(n2)CC(c2ccccc2O)CC3=O)CC1` (stereo not drawn) stands -2.14%; under `Cc1ccccc1CNC(=O)CCc1cn(Cc2ccccc2C)c2ccccc12`, -37.2%; under `COc1ccc(C(=O)NN2C(=O)C3C(c4ccccc4)C=CC(c4ccccc4)C3C2=O)cc1` (stereo not drawn), -63% (active). Next, `COC(=O)c1cc2n(n1)CCCNC2=O`: 14.4%; `Cc1ccc(-n2ncc3c(N4CCC(C(N)=O)CC4)ncnc32)cc1`: 80.5%; `COc1cccc(-c2nc(CS(=O)(=O)CC(=O)N3CCN(c4cc(C)ccc4C)CC3)c(C)o2)c1`: -75.7% (active).

With `CC1CC(C)CN(C/C=C/c2ccccc2[N+](=O)[O-])C1` (stereo not drawn), the activity change, negative = inhibition was 71.9%. Turning to `CCc1ccc(N(CC)c2ncnc3nc[nH]c23)cc1`, the activity change, negative = inhibition was -84.7% (active). On to `O=C(Cn1c(=O)n(-c2ccc(F)cc2)c(=O)c2sc3ccccc3c21)NC1CCCC1`, for which the activity change, negative = inhibition is -5.96%.

`O=C(CC(CC(=O)c1ccccc1)c1ccco1)c1ccccc1`: the activity change, negative = inhibition was -38.2%.

Regarding `Cc1ccc(C(=O)Nc2c(C(=O)NC(C)(C)C)oc3ccccc23)cc1`, the activity change, negative = inhibition is -18.8%.

Regarding `Cc1[nH]c(C)c(S(=O)(=O)N2CCN(c3cccc(C(F)(F)F)c3)CC2)c1C(=O)N1CCCCC1`, the activity change, negative = inhibition was -80.2% (active). With `O=C(COC(=O)c1cc([N+](=O)[O-])ccc1NCc1ccccc1)NC1CCCCC1`, the activity change, negative = inhibition was -19.2%. In the case of `CCOC(=O)c1c(C)[nH]c(C)c1S(=O)(=O)NCC(=O)NCc1cccc(C)c1`, the activity change, negative = inhibition was -20.2%. Next, `COc1ccc(NC(=O)NNC(=O)COc2cc(C)c(Cl)c(C)c2)c(OC)c1`: -4.84%. Under `S=c1[nH]nc(CSCc2ccc(Cl)cc2Cl)n1-c1ccccc1` stands -18.3%; under `Cc1cc(NC(=O)Cn2nc(C(F)(F)F)c3c2CCCC3)no1`, 31%; under `COC(=O)c1c(NC(=O)CSc2nncs2)sc2c1CCCCC2`, -61.6% (active). Regarding `CSc1ncnc2c1ncn2CCCNCc1ccco1`, the activity change, negative = inhibition was 11.8%. Next, `Cc1ccc(CNC(=O)CCCNC(=O)c2ccc(Cl)cc2)n1C`: 43.4%; `COc1ccc(-c2nc(CN3CCC(C(=O)NCCN(CC(C)C)CC(C)C)CC3)c(C)o2)cc1OC`: -0.431%. Next, `COc1ccc(CCNCc2c(C(=O)O)c(C)n(Cc3cccc(C)c3)c2C)cc1OC`: -1.54%. In the case of `CCCCOc1ccc(CN2C(=O)C(=O)c3cc(Br)cc(C)c32)cc1OC`, the activity change, negative = inhibition is -102% (active). Under `O=C(N/N=C/c1cccc2cccnc12)[C@H]1C[C@@H]1c1ccccc1` stands 20.4%; under `CCOc1ccc(Nc2ncnc3scc(-c4ccc(OC)cc4)c23)cc1`, -22.6%; under `Cc1ccc(Cl)cc1N1CCN(S(=O)(=O)c2cc3[nH]c(=O)c(=O)[nH]c3cc2C)CC1`, 14.4%. Next, `CCOc1ccc(C(=O)c2cn(Cc3ccc(F)cc3)c3ccc(F)cc3c2=O)cc1`: -1.76%; `CCOc1ccc(Br)cc1CSC(=N)N`: -73.3% (active). Next, `COc1ccc(Cc2nnc(SC)[nH]c2=O)cc1`: -30.1%. Consider `O=C(C1CCCN(S(=O)(=O)c2cccc3nonc23)C1)N1CCN(c2ccccc2F)CC1` (stereo not drawn), for which the activity change, negative = inhibition was 6.66%. Take `Nc1c(C(=O)OCC(=O)Nc2ccc(OC(F)F)cc2)[nH]c(=O)[nH]c1=O`: the activity change, negative = inhibition was -34.6%. Under `O=C(c1cccc(C(=O)N2CCN(c3ccc(F)cc3)CC2)c1)N1CCN(c2ccc(F)cc2)CC1` stands -88.8% (active). Under `O=C(C[n+]1cc(-c2ccc(Cl)c(Cl)c2)n2c1CCC2)c1cccs1` stands -37.8%; under `CCOC(=O)CN(C(=O)COc1nc(-c2ccccc2)cc(C)c1C#N)c1ccc(F)cc1`, -37.6%. Under `O=C(Cc1ccc(Cl)cc1)NCC(c1cccs1)S(=O)(=O)c1ccc(Cl)cc1` (stereo not drawn) stands -8.05%. Take `CN(C)Cc1c(O)ccc2c(=O)c(-c3ccccc3Cl)coc12`: the activity change, negative = inhibition was 14.6%.

With `O=C(Nc1ccn(Cc2ccccc2)n1)c1n[nH]c([N+](=O)[O-])c1Cl`, the activity change, negative = inhibition was -0.724%. Next, `COc1cccc(NC(=O)N2CCC(NC(=O)C(Cc3cccc(C)c3)NC(C)=O)CC2)c1` (stereo not drawn): -66.8% (active); `CC(C)Oc1ccccc1C(=O)NC(CO)C(=O)O` (stereo not drawn): 0.22%.

In the case of `CCc1nnc2c3ccccc3nc(N3CCN(c4ccc(C)cc4C)CC3)n12`, the activity change, negative = inhibition was 2.29%. Under `Cc1ccc(-n2c3nc(=O)[nH]c(=O)c-3cc3c(Cl)cccc32)cc1` stands -14.6%; under `CCC(=O)N1CCc2cc(S(=O)(=O)NC(C(=O)NCCc3ccc(C)cc3)C(C)C)ccc21` (stereo not drawn), 12.8%. Next, `COC(=O)CCCCCN1C(=O)NC(c2ccc(-c3ccccc3)cc2)C(C(=O)OCc2ccccc2)=C1C` (stereo not drawn): 19.6%; `Cc1ccc(-n2ncc3c(NCCCn4ccnc4)ncnc32)cc1Cl`: 7.64%; `CCc1ccc(Nc2nn3c(=O)c4cc5c(cc4nc3s2)OCO5)cc1`: 9.55%.

Turning to `COc1ccc(CCNC(=O)NS(=O)(=O)c2ccc(C)cc2)cc1OC`, the activity change, negative = inhibition was 12.4%. For `COc1cc(C(=O)Nc2ccc(OCc3cc(=O)n4ccc(C)cc4n3)cc2)cc(OC)c1OC`, the activity change, negative = inhibition is 58.3%.

For `O=C(NCC(F)(F)F)c1ccc(S(=O)(=O)NCCc2ccc3c(c2)OCCO3)cc1`, the activity change, negative = inhibition is -6.01%. As for `Cc1cccc(NC(=O)Nc2cccc(Oc3c(F)c(F)c(F)c(F)c3F)c2)c1`, the activity change, negative = inhibition is -76.5% (active).

Regarding `O=C(/C=C/c1cccs1)c1cc(Cl)ccc1OC(=O)N1CCOCC1`, the activity change, negative = inhibition is -92.8% (active). Next, `Cc1ccccc1CCNC(=O)C1CCN(c2nc3ccccc3nc2C(F)(F)F)CC1`: -6.7%; `COCCNC(=O)c1ccc2c(c1)N(Cc1cccc(Cl)c1)C(=O)c1ccccc1S2(=O)=O`: 5.49%; `Cc1ccc(CC(=O)Nc2cccc(C#N)c2)cc1`: 6.08%. Under `COc1cccc(C(=O)Nc2ccc3oc(-c4ccc5ccccc5c4)nc3c2)c1` stands 12.9%; under `COc1ccc(CCNC(=O)c2nnc(CS(=O)(=O)c3ccccc3)o2)cc1OC`, -33.4%. Under `Cc1ccc(S(=O)(=O)c2c(Nc3cccc(Cl)c3)sc(C(=O)c3ccc4c(c3)OCO4)c2N)cc1` stands 9.79%; under `Cc1ccc(C)c(N2CCN(C(=O)CCCCCn3c(=S)[nH]c4ccc(N5CCOCC5)cc4c3=O)CC2)c1`, -88.3% (active); under `O=C(Nc1nc2ccc(F)cc2s1)c1nc(SCc2ccccc2F)ncc1Cl`, 7.44%. Consider `CCOC(=O)c1c(C)oc2nc(C)nc(N3CCN(c4ccc(OC)cc4)CC3)c12`, for which the activity change, negative = inhibition was -14.4%. Under `CCS(=O)(=O)c1ccc2c(c1)N(S(=O)(=O)c1ccccc1)CC(C(=O)O)O2` (stereo not drawn) stands 4.24%; under `C[C@H]1CN([C@@H](C)CO)C(=O)Cc2cc(NS(C)(=O)=O)ccc2O[C@@H]1CN(C)CC1CC1`, -70.1% (active). Next, `Cc1c(Br)c([N+](=O)[O-])nn1CC(=O)Nc1sc2c(c1C(=O)OC(C)C)CCC(C)C2` (stereo not drawn): 9.26%; `COc1ccccc1C(=O)COC(=O)CNS(=O)(=O)c1ccc(NC(C)=O)cc1`: 5.34%. Under `O=C1NC(Nc2nc3ccccc3s2)(C(F)(F)F)C(=O)N1C1CCCCC1` (stereo not drawn) stands -63.1% (active).

In the case of `Cc1cc2nnc(SCC(=O)N3CCN(c4ccccc4)CC3)n2c(N)n1`, the activity change, negative = inhibition is 2.88%.

As for `Cc1cc(Cl)c(S(=O)(=O)N(C)C)cc1OCC(N)=O`, the activity change, negative = inhibition was 12.2%. Next, `Cc1ccc(-c2nn3c(=O)cc(CN4CCN(C(=O)Nc5cccc(C(F)(F)F)c5)CC4)nc3s2)cc1`: 10.5%; `CC(=O)Nc1cccc(NC(=O)c2ccc3c(c2)CCN3S(C)(=O)=O)c1`: 40.6%. Under `Cc1nonc1C1CCCN1Cc1nc(-c2ccc(F)cc2F)oc1C` (stereo not drawn) stands -69.4% (active); under `COc1ccc(-c2nc(Cn3c(=O)cc(C)c4c(C)nn(-c5ccccc5)c43)c(C)o2)cc1OC`, 18.8%.

`C/C(N)=C(/C#N)C(=O)COC(=O)C1CCN(C(=O)c2ccc(Cl)cc2)CC1`: the activity change, negative = inhibition was -65.3% (active). Take `COc1cc(Cl)cc(C2NC(=O)NC(C)=C2C(=O)NCc2ccccc2)c1O` (stereo not drawn): the activity change, negative = inhibition is 3.06%. Next, `Cc1cc(=O)c2cc(C(=O)Nc3cccc(C)c3C)ccc2[nH]1`: -7.29%. Under `Cc1c(Cl)c([N+](=O)[O-])nn1CCCC(=O)NC(C)c1ccccc1` (stereo not drawn) stands 46.9%; under `CC(=O)Nc1ccc(Nc2c3ccccc3nc3ccccc23)cc1`, -99.6% (active); under `NNC(=O)c1cnn(-c2ccccc2)c1C(F)(F)F`, 6.26%. Regarding `CCC(=O)c1ccc(OCC(O)CN2C(=O)NC(C)(C)C2=O)cc1` (stereo not drawn), the activity change, negative = inhibition was -18.3%. Under `COc1ccc(Cl)cc1NC(=O)CCS(=O)(=O)c1ccc(Br)cc1` stands -65.8% (active); under `COc1ccc(N(CC(=O)N/N=C/c2cccs2)S(=O)(=O)c2ccc(OC)c(OC)c2)cc1`, 3.94%; under `CC(=O)Oc1cc2c(C(=O)NCCN3CCOCC3)c(C)oc2c2ccccc12`, 55.4%. Consider `CCOc1ccc2oc(C(=O)N(CC)CC(=O)Nc3ccc(NC(C)=O)cc3)c(C)c2c1`, for which the activity change, negative = inhibition was -18.7%. Under `COc1ccc(CN2C(=O)CN=C2Nc2ccc(C)cc2C)cc1` stands 1.11%; under `CCn1c(CNC(=O)C23CC4CC(CC(C4)C2)C3)nnc1SCC(=O)Nc1ccc(OC)cc1`, 10%; under `CCCn1c(N)c(C(=O)CSc2nc3ccccc3c(=O)n2-c2ccc(OC)cc2)c(=O)[nH]c1=O`, -29.3%. With `N#C/C(=C/c1ccc(N2CCCCC2)o1)C(=O)NCCc1c[nH]c2ccccc12`, the activity change, negative = inhibition is -60.4% (active).

As for `Cc1cccc2cc(CN(Cc3nnnn3Cc3ccccc3)C3CCCC3)c(=O)[nH]c12`, the activity change, negative = inhibition is -5.56%. Under `COc1ccc2c(c1)C(=C(C#N)C#N)C(=O)N2CCc1ccccc1` stands 32.5%.

Source of the values: PubChem BioAssay AID1259415 (National Center for Advancing Translational Sciences (NCATS), 2018).
